From publication PMC7862700, “An all-to-all approach to the identification of sequence-specific readers for epigenetic DNA modifications on cytosine”

Columns and labels:
Test in all cases: DAPPL (digital affinity profiling via proximity ligation, sequencing); 10 mM Tris-HCl pH 7.5, 50 mM NaCl, 1 mM DTT, 4% glycerol, room temperature, 30 min; GST-TFs on glutathione beads, 16-mer random dsDNA library, 0.1% formaldehyde crosslink after washing; high values mean tight binding
FLI1 = target: T1, FLI1 (Homo sapiens, UniProt Q01543 1-452); details: protein: recombinant; tags: N-terminal GST; dsDNA, one strand shown
T1 sequence: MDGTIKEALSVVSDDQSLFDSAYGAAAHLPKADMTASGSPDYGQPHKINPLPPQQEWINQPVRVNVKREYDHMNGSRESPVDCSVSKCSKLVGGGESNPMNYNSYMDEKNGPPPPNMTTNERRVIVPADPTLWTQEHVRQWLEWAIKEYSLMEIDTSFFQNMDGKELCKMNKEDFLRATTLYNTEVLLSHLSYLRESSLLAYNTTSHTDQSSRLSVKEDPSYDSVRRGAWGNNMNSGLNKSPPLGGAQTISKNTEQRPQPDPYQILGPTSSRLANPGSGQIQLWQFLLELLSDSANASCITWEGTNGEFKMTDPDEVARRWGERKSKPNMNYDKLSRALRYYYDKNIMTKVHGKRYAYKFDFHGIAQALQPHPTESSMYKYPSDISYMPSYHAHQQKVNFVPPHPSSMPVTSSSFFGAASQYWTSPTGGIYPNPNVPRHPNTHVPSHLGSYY
In short: (§1)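 Pools were built from human transcription factors expressed in yeast as GST fusions, captured on glutathione beads and DNA-barcoded, along with a tag-only sample. Incubation with 200 nmole of a 16-mer random double-stranded DNA library lasted 30 min at room temperature in Tris/NaCl/DTT/glycerol buffer, and was followed by washing, 0.1% formaldehyde crosslinking, proximity ligation, PCR amplification and Illumina NextSeq500 sequencing. Binding signal is the quotient of each hexamer's read frequency for a factor and its frequency for the tag-only sample.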

ELK1 = target: T2, ELK1 (Homo sapiens, UniProt P19419 1-428); details: protein: recombinant; tags: N-terminal GST; dsDNA, one strand shown
T2 sequence: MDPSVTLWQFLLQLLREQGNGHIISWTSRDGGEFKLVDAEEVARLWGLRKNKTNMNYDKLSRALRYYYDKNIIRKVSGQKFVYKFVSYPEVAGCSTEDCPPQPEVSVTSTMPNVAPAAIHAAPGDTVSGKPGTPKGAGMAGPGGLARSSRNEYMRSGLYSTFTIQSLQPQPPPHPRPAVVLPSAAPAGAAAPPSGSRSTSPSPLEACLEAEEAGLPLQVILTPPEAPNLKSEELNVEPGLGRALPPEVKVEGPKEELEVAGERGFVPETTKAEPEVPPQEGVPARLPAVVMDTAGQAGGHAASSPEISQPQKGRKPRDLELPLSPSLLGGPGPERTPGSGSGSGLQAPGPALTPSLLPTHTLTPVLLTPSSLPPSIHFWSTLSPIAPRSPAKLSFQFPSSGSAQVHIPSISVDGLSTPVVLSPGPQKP
In short: as §1

GABPA = target: T3, GABPA (Homo sapiens, UniProt Q06546 1-454); details: protein: recombinant; tags: N-terminal GST; dsDNA, one strand shown
T3 sequence: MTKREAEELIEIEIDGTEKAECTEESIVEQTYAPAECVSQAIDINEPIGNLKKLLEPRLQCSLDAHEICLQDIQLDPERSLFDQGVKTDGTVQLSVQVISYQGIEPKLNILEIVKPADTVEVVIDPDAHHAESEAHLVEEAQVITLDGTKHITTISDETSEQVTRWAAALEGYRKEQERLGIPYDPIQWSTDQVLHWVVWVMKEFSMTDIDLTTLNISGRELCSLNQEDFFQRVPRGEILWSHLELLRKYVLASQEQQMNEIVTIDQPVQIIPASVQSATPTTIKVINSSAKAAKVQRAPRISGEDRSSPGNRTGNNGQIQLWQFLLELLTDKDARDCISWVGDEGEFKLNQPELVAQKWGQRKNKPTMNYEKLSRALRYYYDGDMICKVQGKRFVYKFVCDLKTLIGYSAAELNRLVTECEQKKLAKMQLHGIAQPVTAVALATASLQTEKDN
In short: as §1

ELF1 = ELF1 (Homo sapiens, UniProt P32519 1-619); details: protein: recombinant; tags: N-terminal GST; dsDNA, one strand shown
Chain of ELF1 (P32519 whole entry): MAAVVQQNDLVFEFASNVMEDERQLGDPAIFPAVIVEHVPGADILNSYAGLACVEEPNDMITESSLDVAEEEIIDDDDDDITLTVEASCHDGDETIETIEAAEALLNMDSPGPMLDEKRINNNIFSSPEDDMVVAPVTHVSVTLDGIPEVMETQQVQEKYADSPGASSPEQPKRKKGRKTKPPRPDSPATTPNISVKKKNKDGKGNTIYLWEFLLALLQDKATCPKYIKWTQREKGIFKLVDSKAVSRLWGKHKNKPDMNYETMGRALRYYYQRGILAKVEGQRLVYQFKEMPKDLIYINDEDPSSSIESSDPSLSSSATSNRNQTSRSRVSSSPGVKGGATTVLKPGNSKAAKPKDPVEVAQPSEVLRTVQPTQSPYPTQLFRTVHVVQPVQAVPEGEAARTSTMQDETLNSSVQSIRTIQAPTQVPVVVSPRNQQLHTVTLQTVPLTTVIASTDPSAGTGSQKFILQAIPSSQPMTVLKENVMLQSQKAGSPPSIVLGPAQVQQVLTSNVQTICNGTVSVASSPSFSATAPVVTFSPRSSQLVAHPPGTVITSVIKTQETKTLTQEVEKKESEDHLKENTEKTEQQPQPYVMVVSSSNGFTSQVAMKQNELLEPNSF
In short: as §1

EHF = target: T4, EHF (Homo sapiens, UniProt Q9NZC4 1-300); details: protein: recombinant; tags: N-terminal GST; dsDNA, one strand shown
T4 sequence: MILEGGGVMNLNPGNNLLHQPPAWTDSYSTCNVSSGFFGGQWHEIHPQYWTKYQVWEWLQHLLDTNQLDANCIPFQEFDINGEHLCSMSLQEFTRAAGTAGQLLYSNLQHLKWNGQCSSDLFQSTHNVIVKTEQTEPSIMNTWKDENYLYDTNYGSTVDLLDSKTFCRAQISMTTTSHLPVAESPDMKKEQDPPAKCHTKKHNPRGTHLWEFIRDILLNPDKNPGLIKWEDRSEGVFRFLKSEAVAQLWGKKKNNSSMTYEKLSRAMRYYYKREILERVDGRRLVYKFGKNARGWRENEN
In short: as §1

SPI1 = SPI1 (Homo sapiens, UniProt P17947 1-270); details: protein: recombinant; tags: N-terminal GST; dsDNA, one strand shown
In short: as §1

SPIB = SPIB (Homo sapiens, UniProt Q01892 1-262); details: protein: recombinant; tags: N-terminal GST; dsDNA, one strand shown
Chain of SPIB (Q01892 whole entry): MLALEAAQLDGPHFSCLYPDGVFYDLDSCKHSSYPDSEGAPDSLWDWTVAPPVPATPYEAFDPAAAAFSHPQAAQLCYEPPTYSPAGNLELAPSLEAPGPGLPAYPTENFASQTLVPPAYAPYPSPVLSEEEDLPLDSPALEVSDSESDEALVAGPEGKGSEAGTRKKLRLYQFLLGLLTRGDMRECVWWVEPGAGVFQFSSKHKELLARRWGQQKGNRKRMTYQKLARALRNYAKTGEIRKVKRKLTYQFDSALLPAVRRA
In short: as §1

ELK3 = target: T5, ELK3 (Homo sapiens, UniProt P41970 1-407); details: protein: recombinant; tags: N-terminal GST; dsDNA, one strand shown
T5 sequence: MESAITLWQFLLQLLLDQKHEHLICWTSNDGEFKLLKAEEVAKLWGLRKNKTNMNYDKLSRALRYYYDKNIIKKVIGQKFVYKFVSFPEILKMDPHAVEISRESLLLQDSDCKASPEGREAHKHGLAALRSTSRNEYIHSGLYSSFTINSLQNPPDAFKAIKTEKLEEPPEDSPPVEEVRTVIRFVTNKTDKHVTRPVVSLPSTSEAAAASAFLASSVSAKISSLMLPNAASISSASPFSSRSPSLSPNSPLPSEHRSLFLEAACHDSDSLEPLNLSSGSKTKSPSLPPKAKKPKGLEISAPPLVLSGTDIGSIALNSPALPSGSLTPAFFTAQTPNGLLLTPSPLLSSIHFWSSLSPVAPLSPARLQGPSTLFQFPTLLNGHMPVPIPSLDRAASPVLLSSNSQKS
In short: as §1

FEV = target: T6, FEV (Homo sapiens, UniProt Q99581 1-238); details: protein: recombinant; tags: N-terminal GST; dsDNA, one strand shown
T6 sequence: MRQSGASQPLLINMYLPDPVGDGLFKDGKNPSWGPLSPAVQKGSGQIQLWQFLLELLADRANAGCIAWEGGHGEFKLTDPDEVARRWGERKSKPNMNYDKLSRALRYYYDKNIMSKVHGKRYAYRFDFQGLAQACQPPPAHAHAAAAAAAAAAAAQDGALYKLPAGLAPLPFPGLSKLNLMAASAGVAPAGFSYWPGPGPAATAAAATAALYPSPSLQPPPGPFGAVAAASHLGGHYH
In short: as §1

ETV5 = ETV5 (Homo sapiens, UniProt P41161 1-510); details: protein: recombinant; tags: N-terminal GST; dsDNA, one strand shown
Chain of ETV5 (P41161 whole entry): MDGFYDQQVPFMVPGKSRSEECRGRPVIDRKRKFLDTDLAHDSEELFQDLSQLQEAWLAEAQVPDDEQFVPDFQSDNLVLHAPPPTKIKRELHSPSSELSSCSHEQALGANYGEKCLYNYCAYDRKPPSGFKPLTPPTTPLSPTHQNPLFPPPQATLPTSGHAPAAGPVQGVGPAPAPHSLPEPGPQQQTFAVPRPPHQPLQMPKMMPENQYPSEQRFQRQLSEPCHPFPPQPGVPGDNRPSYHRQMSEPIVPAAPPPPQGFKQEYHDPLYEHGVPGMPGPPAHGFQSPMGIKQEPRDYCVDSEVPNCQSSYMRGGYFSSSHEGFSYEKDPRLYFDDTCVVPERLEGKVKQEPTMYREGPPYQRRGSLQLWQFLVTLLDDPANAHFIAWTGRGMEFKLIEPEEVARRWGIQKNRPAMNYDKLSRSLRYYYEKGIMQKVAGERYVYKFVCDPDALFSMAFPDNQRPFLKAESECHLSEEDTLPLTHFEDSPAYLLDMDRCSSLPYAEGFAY
In short: as §1

HSF1 = HSF1 (Homo sapiens, UniProt Q00613 1-529); details: protein: recombinant; tags: N-terminal GST; chain copies: 3; dsDNA, one strand shown
Chain of HSF1 (Q00613 whole entry): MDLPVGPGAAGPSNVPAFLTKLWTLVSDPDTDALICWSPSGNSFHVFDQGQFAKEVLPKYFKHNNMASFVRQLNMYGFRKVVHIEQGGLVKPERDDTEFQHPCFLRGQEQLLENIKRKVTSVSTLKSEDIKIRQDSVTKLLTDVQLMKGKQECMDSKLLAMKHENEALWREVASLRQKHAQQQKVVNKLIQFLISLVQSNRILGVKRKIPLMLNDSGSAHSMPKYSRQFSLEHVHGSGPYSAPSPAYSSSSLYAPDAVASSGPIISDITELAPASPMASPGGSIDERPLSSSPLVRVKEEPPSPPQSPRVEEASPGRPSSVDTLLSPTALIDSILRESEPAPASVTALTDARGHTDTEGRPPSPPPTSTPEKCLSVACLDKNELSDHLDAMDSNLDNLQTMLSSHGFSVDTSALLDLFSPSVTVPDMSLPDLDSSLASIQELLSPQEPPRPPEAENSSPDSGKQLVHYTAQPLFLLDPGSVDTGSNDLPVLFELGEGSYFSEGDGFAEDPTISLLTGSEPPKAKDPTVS
In short: as §1

SPIC = target: T7, SPIC (Homo sapiens, UniProt Q8N5J4 1-248); details: protein: recombinant; tags: N-terminal GST; dsDNA, one strand shown
T7 sequence: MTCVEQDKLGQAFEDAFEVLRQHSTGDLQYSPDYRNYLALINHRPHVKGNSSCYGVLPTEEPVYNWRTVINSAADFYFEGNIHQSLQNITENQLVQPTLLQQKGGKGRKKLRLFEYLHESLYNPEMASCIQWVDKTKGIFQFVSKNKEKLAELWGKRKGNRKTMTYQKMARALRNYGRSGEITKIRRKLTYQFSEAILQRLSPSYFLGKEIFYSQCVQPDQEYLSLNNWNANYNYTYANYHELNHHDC
In short: as §1

ELF4 = ELF4 (Homo sapiens, UniProt Q99607 1-663); details: protein: recombinant; tags: N-terminal GST; dsDNA, one strand shown
Chain of ELF4 (Q99607 whole entry): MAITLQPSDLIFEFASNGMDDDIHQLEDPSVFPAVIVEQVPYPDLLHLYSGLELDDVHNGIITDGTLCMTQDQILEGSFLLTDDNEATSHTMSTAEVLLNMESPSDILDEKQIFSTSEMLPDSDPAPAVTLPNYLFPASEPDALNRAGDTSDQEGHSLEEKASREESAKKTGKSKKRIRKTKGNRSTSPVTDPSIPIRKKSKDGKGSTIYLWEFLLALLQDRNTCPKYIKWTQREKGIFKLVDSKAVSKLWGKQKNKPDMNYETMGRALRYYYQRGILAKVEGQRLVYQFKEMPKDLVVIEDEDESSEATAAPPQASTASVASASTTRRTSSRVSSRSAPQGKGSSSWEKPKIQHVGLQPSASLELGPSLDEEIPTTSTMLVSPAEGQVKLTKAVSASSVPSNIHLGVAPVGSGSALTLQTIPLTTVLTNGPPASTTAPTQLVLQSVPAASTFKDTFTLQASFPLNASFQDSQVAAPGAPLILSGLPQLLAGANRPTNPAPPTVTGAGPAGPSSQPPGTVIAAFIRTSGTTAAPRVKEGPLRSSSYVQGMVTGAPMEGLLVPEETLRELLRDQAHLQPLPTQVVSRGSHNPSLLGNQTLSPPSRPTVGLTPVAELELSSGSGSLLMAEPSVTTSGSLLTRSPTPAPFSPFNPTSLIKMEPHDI
In short: as §1

ELK4 = target: T8, ELK4 (Homo sapiens, UniProt P28324-2 1-405); details: protein: recombinant; tags: N-terminal GST; dsDNA, one strand shown
T8 sequence: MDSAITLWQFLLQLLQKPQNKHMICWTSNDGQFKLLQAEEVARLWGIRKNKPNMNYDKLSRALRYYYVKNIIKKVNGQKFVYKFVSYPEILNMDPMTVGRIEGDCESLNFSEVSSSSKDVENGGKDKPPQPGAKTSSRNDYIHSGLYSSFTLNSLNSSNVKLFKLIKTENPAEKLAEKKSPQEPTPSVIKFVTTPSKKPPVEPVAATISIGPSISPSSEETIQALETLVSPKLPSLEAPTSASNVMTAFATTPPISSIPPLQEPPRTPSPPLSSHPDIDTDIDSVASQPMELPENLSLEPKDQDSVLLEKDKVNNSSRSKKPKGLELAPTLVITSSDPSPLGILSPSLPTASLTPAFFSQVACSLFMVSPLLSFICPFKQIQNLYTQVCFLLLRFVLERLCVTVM
In short: as §1

ETV2 = target: T9, ETV2 (Homo sapiens, UniProt O00321 1-342); details: protein: recombinant; tags: N-terminal GST; dsDNA, one strand shown
T9 sequence: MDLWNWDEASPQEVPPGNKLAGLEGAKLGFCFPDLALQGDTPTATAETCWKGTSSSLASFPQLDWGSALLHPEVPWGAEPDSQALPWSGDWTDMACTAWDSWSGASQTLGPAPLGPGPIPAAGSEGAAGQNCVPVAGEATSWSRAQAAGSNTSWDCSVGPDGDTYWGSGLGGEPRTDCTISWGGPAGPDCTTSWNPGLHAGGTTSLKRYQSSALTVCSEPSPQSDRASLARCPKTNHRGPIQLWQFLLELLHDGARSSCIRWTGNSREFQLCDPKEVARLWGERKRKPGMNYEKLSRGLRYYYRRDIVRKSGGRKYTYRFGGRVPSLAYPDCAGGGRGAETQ
In short: as §1

ELF3 = target: T10, ELF3 (Homo sapiens, UniProt P78545 1-371); details: protein: recombinant; tags: N-terminal GST; dsDNA, one strand shown
T10 sequence: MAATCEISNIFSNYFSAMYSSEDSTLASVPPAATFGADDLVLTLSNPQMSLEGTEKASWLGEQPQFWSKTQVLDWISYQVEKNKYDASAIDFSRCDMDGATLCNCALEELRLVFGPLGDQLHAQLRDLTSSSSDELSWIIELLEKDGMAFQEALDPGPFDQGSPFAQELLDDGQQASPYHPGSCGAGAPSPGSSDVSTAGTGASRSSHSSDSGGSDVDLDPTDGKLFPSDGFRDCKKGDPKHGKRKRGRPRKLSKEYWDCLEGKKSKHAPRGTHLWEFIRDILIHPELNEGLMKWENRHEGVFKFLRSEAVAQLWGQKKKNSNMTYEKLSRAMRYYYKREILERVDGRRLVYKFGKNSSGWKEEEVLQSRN
In short: as §1

CRX = CRX (Homo sapiens, UniProt O43186 1-299); details: protein: recombinant; tags: N-terminal GST; dsDNA, one strand shown
Chain of CRX (O43186 whole entry): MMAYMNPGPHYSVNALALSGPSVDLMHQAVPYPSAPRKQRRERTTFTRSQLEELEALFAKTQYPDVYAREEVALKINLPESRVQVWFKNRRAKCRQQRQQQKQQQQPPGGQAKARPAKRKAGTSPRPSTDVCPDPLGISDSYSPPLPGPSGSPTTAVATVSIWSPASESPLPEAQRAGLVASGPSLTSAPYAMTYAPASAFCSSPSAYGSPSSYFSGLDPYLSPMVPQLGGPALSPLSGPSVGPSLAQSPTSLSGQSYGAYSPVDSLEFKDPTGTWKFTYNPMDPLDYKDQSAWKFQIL
In short: as §1

ETV1 = ETV1 (Homo sapiens, UniProt P50549 1-477); details: protein: recombinant; tags: N-terminal GST; dsDNA, one strand shown
Chain of ETV1 (P50549 whole entry): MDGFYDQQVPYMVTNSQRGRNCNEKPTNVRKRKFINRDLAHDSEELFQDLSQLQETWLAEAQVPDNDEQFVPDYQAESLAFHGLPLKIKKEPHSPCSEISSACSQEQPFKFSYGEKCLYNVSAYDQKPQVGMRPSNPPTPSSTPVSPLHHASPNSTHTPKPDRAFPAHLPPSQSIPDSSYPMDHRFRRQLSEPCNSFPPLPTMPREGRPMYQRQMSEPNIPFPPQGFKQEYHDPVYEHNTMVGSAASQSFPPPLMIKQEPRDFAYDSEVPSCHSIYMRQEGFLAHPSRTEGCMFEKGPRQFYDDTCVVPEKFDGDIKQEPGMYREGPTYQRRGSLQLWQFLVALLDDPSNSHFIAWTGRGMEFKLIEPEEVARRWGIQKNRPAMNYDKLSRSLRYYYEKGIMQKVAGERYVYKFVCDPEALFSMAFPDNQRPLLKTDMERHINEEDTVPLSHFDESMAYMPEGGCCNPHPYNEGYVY
In short: as §1

What does the source list for CCCTGG?
binding signal (FLI1): 1.1 fold enrichment (6-mer frequency, TF over GST control); binding signal (ELK1): 1.13 fold enrichment (6-mer frequency, TF over GST control); binding signal (GABPA): 1.21 fold enrichment (6-mer frequency, TF over GST control); binding signal (ELF1): 1.19 fold enrichment (6-mer frequency, TF over GST control); binding signal (EHF): 1.11 fold enrichment (6-mer frequency, TF over GST control); binding signal (SPI1): 1.06 fold enrichment (6-mer frequency, TF over GST control); binding signal (SPIB): 1.09 fold enrichment (6-mer frequency, TF over GST control); binding signal (ELK3): 1.03 fold enrichment (6-mer frequency, TF over GST control); binding signal (FEV): 1.08 fold enrichment (6-mer frequency, TF over GST control); binding signal (ETV5): 1.09 fold enrichment (6-mer frequency, TF over GST control); binding signal (HSF1): 1.11 fold enrichment (6-mer frequency, TF over GST control); binding signal (SPIC): 1.25 fold enrichment (6-mer frequency, TF over GST control); binding signal (ELF4): 1.14 fold enrichment (6-mer frequency, TF over GST control); binding signal (ELK4): 1.21 fold enrichment (6-mer frequency, TF over GST control); binding signal (ETV2): 1.04 fold enrichment (6-mer frequency, TF over GST control); binding signal (ELF3): 1 fold enrichment (6-mer frequency, TF over GST control); binding signal (CRX): 1.06 fold enrichment (6-mer frequency, TF over GST control); binding signal (ETV1): 1.18 fold enrichment (6-mer frequency, TF over GST control)
